According to PubChem BioAssay AID1159580 (chemical genetic matrix, 2015):
“And” between values parts separate entries of the source, which are not always exact repeats. Identical values can stand only once. Among all 5,500 compounds or so, about 2,000 (36%) were called active. About 18% were inconclusive and are not listed. Cut-off read from the data, not from the text of the source: active = normalized growth mostly below about 0.91 (no sharp cut-off); inconclusive = no clear call, values can overlap the other calls; inactive = mostly above about 0.92. This is one part of the list.

Assay: chemical genetic growth profiling, strain panel (AID 1159580);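 note: tested at 20 µM; growth read once vehicle control cultures reached saturation at 30 °C; 1 = growth at the plate median or of vehicle wells; lower values mean less growth of the strain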
Settings: S. cerevisiae deletion strains, growth OD

Measured: normalized growth

CC(C)Nc1nc(Cl)nc(NC(C)C)n1
inactive: locus YAL013W, strain DEP1, hits give low values 1.01 | locus YAL021C, strain ccr4, hits give low values 1 | locus YAL026C, strain drs2, hits give low values 0.996 | locus YAL030W, strain snc1, hits give low values 0.998 | locus YBL061C, strain skt5, hits give low values 0.996 | locus YBR009C, strain hhf1, hits give low values 1 | locus YBR021W, strain FUR4, hits give low values 1.01 | locus YBR023C, strain chs3, hits give low values 0.992 | locus YBR171W, strain sec66, hits give low values 0.995 | locus YBR229C, strain ROT2, hits give low values 0.993 | locus YBR231C, strain swc5, hits give low values 0.996 | locus YBR279W, strain paf1, hits give low values 0.994 | locus YCL011C, strain gbp2, hits give low values 0.992 | locus YCL016C, strain dcc1, hits give low values 1 | locus YCL029C, strain bik1, hits give low values 1.01 | locus YCL061C, strain MRC1, hits give low values 0.987 | locus YCL069W, strain vba3, hits give low values 1.01 | locus YCR088W, strain abp1, hits give low values 0.992 | locus YDL005C, strain med2, hits give low values 0.998 | locus YDL035C, strain GPR1, hits give low values 1.01 | locus YDL040C, strain nat1, hits give low values 0.999 | locus YDL074C, strain BRE1, hits give low values 1.01 | locus YDL101C, strain DUN1, hits give low values 1.01 | locus YDL134C, strain PPH21, hits give low values 1.01 | locus YDL185W, strain tfp1, hits give low values 1.01 | locus YDL192W, strain arf1, hits give low values 1 | locus YDR001C, strain nth1, hits give low values 1 | locus YDR069C, strain doa4, hits give low values 1.01 | locus YDR101C, strain arx1, hits give low values 0.996 | locus YDR137W, strain rgp1, hits give low values 0.953 | locus YDR150W, strain NUM1, hits give low values 1 | locus YDR159W, strain sac3, hits give low values 1.03 | locus YDR162C, strain NBP2, hits give low values 1.01 | locus YDR195W, strain ref2 0.969 | locus YDR297W, strain sur2, hits give low values 1 | locus YDR318W, strain mcm21, hits give low values 1.02 | locus YDR334W, strain swr1, hits give low values 0.995 | locus YDR335W, strain msn5, hits give low values 1 | locus YDR388W, hits give low values 1.01 | locus YDR392W, strain spt3, hits give low values 0.996 | locus YDR502C, strain sam2, hits give low values 1.01 | locus YEL003W, strain gim4, hits give low values 1 | locus YEL037C, strain rad23, hits give low values 1.01 | locus YEL061C, strain CIN8 (second series), hits give low values 1 | locus YEL061C, strain CIN8, hits give low values 1.01 | locus YER015W, strain faa2, hits give low values 1 | locus YER016W, strain bim1, hits give low values 1 | locus YER110C, hits give low values 1.01 | locus YER111C, strain swi4, hits give low values 0.994 | locus YER155C, strain BEM2 (second series), hits give low values 0.992 | locus YER155C, strain BEM2, hits give low values 1.01 | locus YER167W, strain BCK2, hits give low values 1.01 | locus YFR010W, strain ubp6, hits give low values 1.01 | locus YGL078C, strain dbp3, hits give low values 1.02 | locus YGL086W, strain mad1, hits give low values 1.01 | locus YGL167C, strain pmr1, hits give low values 0.998 | locus YGL173C, strain kem1, hits give low values 0.996 | locus YGL227W, strain vid30, hits give low values 0.988 | locus YGL240W, strain doc1, hits give low values 0.99 | locus YGL248W, strain PDE1, hits give low values 1.01 | locus YGL253W, strain hxk2, hits give low values 0.999 | locus YGR078C, strain PAC10, hits give low values 0.997 | locus YGR135W, strain pre9, hits give low values 0.997 | locus YGR229C, strain SMI1, hits give low values 1 | locus YGR252W, strain gcn5, hits give low values 0.983 | locus YHR013C, strain ard1, hits give low values 1 | locus YHR027C, strain rpn1, hits give low values 0.994 | locus YHR030C, strain SLT2, hits give low values 0.979 | locus YHR079C, strain IRE1 (second series), hits give low values 1.02 | locus YHR079C, strain IRE1, hits give low values 0.978 | locus YHR094C, strain hxt1, hits give low values 1.01 | locus YHR129C, strain ARP1, hits give low values 1.01 | locus YHR142W, strain chs7, hits give low values 0.995 | locus YHR200W, strain rpn10, hits give low values 1.01 | locus YIL066C, strain RNR3, hits give low values 1.02 | locus YIL073C, strain SPO22, hits give low values 1.07 | locus YIL125W, strain kgd1, hits give low values 1 | locus YIR030C, strain dcg1, hits give low values 1.02 | locus YJL092W, strain hpr5, hits give low values 0.995 | locus YJL095W, strain BCK1 (second series), hits give low values 1 | locus YJL095W, strain BCK1, hits give low values 0.987 and 0.984 | locus YJL115W, strain asf1, hits give low values 0.986 | locus YJL129C, strain trk1, hits give low values 0.997 | locus YJL134W, strain LCB3, hits give low values 0.993 | locus YJL154C, strain vps35, hits give low values 1 | locus YJL164C, strain tpk1, hits give low values 1.01 | locus YJL166W, strain qcr8, hits give low values 1 | locus YJL168C, strain set2, hits give low values 1.01 | locus YJL187C, strain SWE1 (second series), hits give low values 1.01 | locus YJL187C, strain SWE1, hits give low values 1.01 | locus YJR043C, strain POL32, hits give low values 1.01 | locus YJR066W, strain TOR1, hits give low values 0.928
